# From ChEMBL document CHEMBL1157539, “Thousands of chemical starting points for antimalarial lead identification” (Nature, 2010)
# Columns and labels:
# Assay type in all cases: functional
# Plasmodium falciparum [1] = assay: GSK_TCMDC: Inhibition of Plasmodium falciparum 3D7 in whole red blood cells, using parasite LDH activity as an index of growth. Test compounds present at 2uM
# Plasmodium falciparum [2] = assay: GSK_TCMDC: Inhibition of Plasmodium falciparum Dd2 in whole red blood cells, using parasite LDH activity as an index of growth. Test compounds present at 2uM
# HepG2 = assay: GSK_TCMDC: Percent inhibition of human HepG2 cell line. Test compounds present at 10uM.
Structure (SMILES),Inhibition (Plasmodium falciparum [1]),Inhibition (Plasmodium falciparum [2]),Inhibition (HepG2)
Cl.O=S(=O)(Nc1cc2c(cc1O)CCNCC2)c1ccc(-c2ccc(Cl)cc2)cc1,99%,0%,10%
O=C(Nc1cccc(CN2CCCN(CCc3ccccc3)CC2)c1)c1cc2ccccc2s1.O=C(O)C(F)(F)F,93%,39%,37%
Cl.O=S(=O)(Nc1ccc2nccc(N3CCNCC3)c2c1)c1ccc2c(Cl)cccc2c1,100%,2%,11%
COc1cc(C(=O)NC2CCc3ccccc32)cc(Cl)c1OC (configuration not stated),85%,60%,12%
O=C(Nc1cccc(-c2cccc(-c3nc4cc(F)ccc4[nH]3)c2)c1)c1ccncc1,92%,24%,28%
COc1cccc(NC(=O)Nc2ccc(Nc3nc(C)cc(N4CCCC4)n3)cc2)c1,100%,100%,28%
COc1ccc(N2CCN(CCCCNC(=O)c3ccc(/C=C/c4ccc(Cl)c(Cl)c4)cc3)CC2)c(OC)c1,100%,51%,51%
Fc1ccc2[nH]c(-c3ccc(-c4ccc(CNCC5CCCO5)cc4)cc3)nc2c1.O=C(O)C(F)(F)F (configuration not stated),100%,100%,26%
CC(C)CCNc1nc(NCCc2ccccc2)c2cc(O)ccc2n1,100%,97%,6%
N=C(N)NC(=O)Nc1cc(Br)c(Cl)c(Br)c1,100%,83%,0%
Cc1ccc(NC(=O)c2cccc(N3CCN(c4ccncc4)CC3)c2)cc1F.O=C(O)C(F)(F)F,100%,72%,43%
COc1ccc(-c2cccc(NC(=O)c3ccc(F)cc3)c2)cc1CNC(C)C.O=C(O)C(F)(F)F,83%,9%,32%
CC(C)(C)c1ccc(-c2cc3c(ccc4nc(N)nc(N)c43)[nH]2)cc1,100%,100%,100%
O=C(c1cccc(-c2cccc(-c3nc4cc(F)ccc4[nH]3)c2)c1)N1CCCCC1CN1CCC(O)C1 (configuration not stated),90%,100%,36%
OC(CNCc1ccccc1Oc1ccccc1)c1cccc(C(F)(F)F)c1 (configuration not stated),100%,98%,0%
CN(c1ccc(NC(=O)Nc2cc(C(F)(F)F)ccc2F)cc1)c1ccnc(NCCN2CCOCC2)n1.O=C(O)C(F)(F)F,97%,73%,67%
O=C(NC1CC1)c1ccc(N2CCC(COc3cccc(F)c3)CC2)nc1,89%,88%,0%
COC(=O)c1cc(OC2CCOC2=O)cc2c1OC(C)(C)O2 (configuration not stated),97%,0%,6%
NC(=S)Cc1ccc2c(c1)OCO2,96%,0%,43%
COc1cc2nc(N3CCC(CNCc4ccc(-c5ccc(C(F)(F)F)cc5)cc4)CC3)nc(N)c2cc1OC,99%,100%,99%
CCN(CC)C(=O)C1CCCN(c2cc(C)nc(Nc3ccc(Cl)cc3)n2)C1 (configuration not stated),94%,64%,13%
COc1cc2nc(NCCc3ccccc3)nc(NC(C)c3ccccc3)c2cc1OC (configuration not stated),99%,100%,9%
O=C(O)C(F)(F)F.OCC1CCN(Cc2ccc(-c3ccc(-c4nc5cc(C(F)(F)F)ccc5[nH]4)s3)cc2)CC1,100%,90%,35%
Cc1cccc2nc(-c3ccc(-c4cccc(NC(=O)C(C)CN5CCN(C)CC5)c4)cc3)[nH]c12 (configuration not stated),98%,51%,5%
Cc1ccc2c(O)c([N+](=O)[O-])c(O)nc2c1,98%,0%,3%
COc1ccccc1C1CCN(C2CCC(NC(=O)c3cc(-c4ccc(Cl)cc4)cs3)CC2)CC1 (configuration not stated),100%,100%,61%
Cc1cc(N[C@@H](Cc2ccccc2)C(=O)NCc2cccs2)nc(Nc2ccccc2)n1.O=C(O)C(F)(F)F,96%,36%,3%
CC1CN(c2cnn(Cc3ccc(NC(=O)Nc4ccc(-c5ccccc5)cc4)cc3)c(=O)c2Cl)CC(C)N1.O=C(O)C(F)(F)F (configuration not stated),100%,46%,82%
Cc1cccc2nc(-c3cccc(-c4ccc(C(=O)N5CCCCC5C(C)O)cc4)c3)[nH]c12 (configuration not stated),100%,91%,26%
